# Compound activity (PubChem BioAssay)
# Only some compounds are listed: those with a hit (about 3.2% of all), similar ones and a draw of the others.
# LGR2 antag – Drosophila LGR2 receptor signaling inhibition; HEK293 LGR2, CRE-luciferase, bursicon-stimulated, 4 h; inhibition, % at 9.99 µM; AID 720647; 0.35% of 380,000 active;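 active = drop in luminescence signal, shown as inhibition above about 50% in the replicate tests, limit read from the data, passing the limit was not always enough; inconclusive = probably only some replicates passing the limit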;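 note: agonist challenge used bursicon conditioned medium at about half maximal strength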
# TWEAK Fn14 block – inhibitors of TWEAK-Fn14 interaction signaling; TWEAK-stimulated Fn14 reporter cells, luciferase luminescence, 8 h; inhibition, % at 10 µM; 2% of 360,000 active; AID 1159606; in the data active = inhibition above about 50%
# EWS-Fli inh – blocks EWS/Fli oncoprotein-driven transcription | A673 NR0B1-luciferase reporter, viability-normalised | inhibition, % at 12.6 µM | 0.67% of 350,000 active;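 active = mean inhibition of at least 50% after viability correction, with every replicate also passing that limit; inconclusive = mean reaches 50% but only one of two replicates passes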;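 note: firefly luciferase signal divided by Alamar Blue viability fluorescence both relative to DMSO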
# LMP1 NFkB inh – reduces LMP1-driven NF-kappaB luciferase signal; LMP1-induced NF-kappaB luciferase reporter cells, luminescence; inhibition, % at 12.5 µM; 0.69% of 350,000 active; AID 504558; in the data active = inhibition above about 41%; inconclusive = no clear call, values can overlap the other calls;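 note: 0% = neutral control wells and 100% = reference inhibitor control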
# TROY NFkB inh – blocks TROY-dependent signaling in reporter cells | Q293 LMP1-TROYcd NF-kB luciferase reporter, 4 h | inhibition, % at 10 µM | 0.98% of 360,000 active | AID 1347056;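 active = compounds whose plate-normalised and pattern-corrected inhibition of the luciferase reporter signal at the single screening dose is 50% or more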
# PAX8 reporter – lowers PAX8-driven luciferase in RMG-I cells; RMG-I TPO-luciferase reporter, SteadyGlo, 24 h; inhibition, % at 12.6 µM; 1.2% of 360,000 active;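 active = mean replicate inhibition at least 60% with every replicate also reaching 60%; inconclusive = only one of the two criteria is met; inactive = mean below 60% and not all replicates reaching 60%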;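 note: luciferase light reporting Pax8 driven TPO promoter activity; plate controls were median of neutral control wells for no effect and mitoxantrone controls for full effect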
# * marks the source's active call; other numbers are inactive results; ? = inconclusive; nt = not tested or not shown; ! = a repeat was not active.
SMILES,LGR2 antag,TWEAK Fn14 block,EWS-Fli inh,LMP1 NFkB inh,TROY NFkB inh,PAX8 reporter
Nc1nc2c(nnn2C2CC(O)C(CO)O2)c(=O)[nH]1 (configuration not stated),-9.4,-20.6,-13.2,nt,16.7,83.1*
CC(C)Cc1nnc(NC(=O)CCS(=O)(=O)c2ccc(Cl)cc2)s1,12.8,3.8,nt,16.1,1.7,70.6*
COc1cccc(S(=O)(=O)N2C[C@@H]3N[C@H](C2)C3c2ccc(-c3cccc(C)c3)cc2)c1 (some centres not stated),0.9,nt,54.6*!,nt,nt,68.7*!
COc1ccccc1OCC(=O)/C=C1/N(C)c2ccccc2C1(C)C,30.1,17.4,-0.8,23.7,12.9,12.2
CC(=O)OCC1OC(n2cc(F)c(=O)[nH]c2=O)C(OC(C)=O)C1OC(C)=O (configuration not stated),2.7,15.1,5.4,3.3,0.6,15.8
O=C(C1CCCN(S(=O)(=O)c2cccc3nsnc23)C1)N1CC=C(c2ccccc2)CC1 (configuration not stated),nt,51.1*,nt,18.0,26.6,nt
CCOC(=O)c1c(C)[nH]c(C2=NNC(=NC3CC3)SC2)c1C,nt,85.2*,nt,50.1*,83.6*,nt
Cc1cc(Br)ccc1NC(=O)CN(C)C(=O)C1CCN(c2ncnc3sc(C)c(C)c23)CC1,13.9,58.9*,12.4,16.3,44.5,55.7
O=C(/C=C/c1cccnc1)c1ccc([N+](=O)[O-])cc1,20.4,17.0,nt,-0.1,21.3,1.8
CCOC(=O)C1CCCN(C(=O)Cn2cccc2C(=O)c2ccccc2)C1 (configuration not stated),nt,98.6*,nt,9.5,29.7,nt
O=C(C[C@H]1CC[C@@H]2[C@H](COC[C@H](O)CN2S(=O)(=O)c2cccc(F)c2)O1)Nc1ccc(-c2ccccc2)cc1,9.9,nt,1.9,nt,nt,116.1*
CCC(=O)OCCNc1cc(Sc2nc3ccccc3[nH]2)c2nonc2c1[N+](=O)[O-],7.2,54.5*,nt,10.5,54.5*,45.1
C[C@H](CO)N1C[C@H](C)[C@H](CN(C)S(=O)(=O)c2ccc(Cl)cc2)OCCCC[C@H](C)Oc2ccc(NS(=O)(=O)c3cccs3)cc2C1=O,42.4,nt,6.1,nt,nt,66.8*
CC(=O)N1CC(=O)N2[C@H](C1)[C@H](c1ccc(-c3ccncc3)cc1)[C@@H]2CO,8.4,nt,-5.9,nt,nt,9.3
CC(C)NC(=O)NCC[C@@H]1CC[C@@H](NC(=O)CCN2CCCCC2)[C@H](CO)O1,0.9,nt,nt,nt,nt,nt
COc1cccc2c1C(=O)c1c(O)c3c(c(O)c1C2=O)C[C@@](O)(C(=O)CO)C[C@@H]3O[C@H]1C[C@H](N)[C@@H](O)[C@H](C)O1,nt,88.5*,nt,75.6*,-3.3,nt
O=C(Cc1ccccc1)Nc1cccc([N+](=O)[O-])c1,4.2,-4.7,-4.4,8.3,4.7,-12.8
C[C@H](CO)N1C[C@H](C)[C@H](CN(C)Cc2ccc(C(F)(F)F)cc2)OCc2ccccc2-c2ccccc2C1=O,-8.6,nt,1.1,nt,nt,20.9
N=c1oc2cc(O)ccc2cc1C(=O)Nc1ccc(Br)cc1,-85.1,72.1*,-68.9,-3.2,29.4,-158.4
O=C(CN1CCN(S(=O)(=O)c2ccccc2)CC1)NC(=O)NCc1ccco1,14.2,94.5*,-2.0,4.6,-10.0,1.6
O=C(Nc1ccc(N2CCN(C(=O)c3ccco3)CC2)c(Cl)c1)c1cccs1,nt,108.0*,nt,14.3,34.7,nt
CO[C@H]1CN(C)C(=O)c2cc(NC(C)=O)ccc2OC[C@@H](C)N(Cc2cccc(F)c2)C[C@H]1C,-2.8,nt,-2.0,nt,nt,5.9
COCC#Cc1cnc2c(c1)C(=O)N([C@@H](C)CO)C[C@H](C)[C@@H](CN(C)C)O2,17.4,nt,-4.9,nt,nt,nt
Cc1ccccc1Nc1nc(NCc2ccco2)c2ccccc2n1,-2.8,23.9,-20.8,-2.8,-19.1,19.0
C[C@@H]1CN([C@@H](C)CO)C(=O)Cc2cc(NC(=O)Nc3ccc(C(F)(F)F)cc3)ccc2O[C@H]1CN(C)Cc1ccncc1,-2.0,nt,nt,nt,nt,39.8
SMILES,LGR2 antag,TWEAK Fn14 block,EWS-Fli inh,LMP1 NFkB inh,TROY NFkB inh,PAX8 reporter
O=C(N/N=C/c1cc([N+](=O)[O-])ccc1Cl)c1cnccn1,-29.5,6.2,56.5*,-2.2,8.7,12.1
CCc1ccc(/C=C2\SC(N3CCCC3)=NC2=O)cc1,-27.3,40.6,0.5,0.0,57.9*,3.2
CC(C)(C)NC(=S)N1CCC(C(=O)c2ccc(Cl)cc2)CC1,-3.5,11.2,-5.7,42.5*,-17.7,-21.8
O=C(C[C@H]1C[C@@H]2c3cc(NC(=O)C4CCOCC4)ccc3O[C@@H]2[C@H](CO)O1)NCc1ccc2c(c1)OCO2,-0.9,nt,-0.5,nt,nt,8.6
CNC[C@@H]1Oc2cc(C#Cc3ccccn3)ccc2S(=O)(=O)N([C@H](C)CO)C[C@H]1C,-3.8,nt,3.1,nt,nt,nt
CN1/C(=C/C(=O)c2nc(S(C)(=O)=O)ncc2Cl)C(C)(C)c2ccccc21,nt,84.2*,nt,59.6*,69.6*,nt
C[C@@H]1CN([C@@H](C)CO)C(=O)c2cc(C#Cc3ccccc3)cnc2O[C@H]1CN(C)C(=O)c1ccccc1,9.1,nt,3.0,nt,nt,31.1
Cc1cc(NC(=O)c2cccs2)ncc1NC(=O)C(C)(C)C,19.8,46.7,-2.1,-4.0,51.5*,-49.2
CN(C)c1cc[n+](CC(=O)Nc2ccc(Oc3ccccc3)cc2)cc1,7.8,17.3,17.7,-0.9,14.4,88.6*
Cc1ccc(C(=O)/C=C/C(=O)c2ccc(C)cc2)cc1,-28.0,19.3,11.5,45.0*,-11.2,-7.9
O=C(Nc1cc2ccccc2oc1=O)c1ccccc1,88.9*,90.3*,73.9*,54.9*,65.8*,36.4
CO[C@@H]1CN(C)C(=O)c2cc(NC(=O)c3nc4ccccc4s3)ccc2OC[C@H](C)N(Cc2cccnc2)C[C@@H]1C,4.8,nt,-5.5,nt,nt,44.9
O=C1NC(Cc2ccc(O)cc2)c2nc3ccc(Br)cc3c(=O)n2-c2cc3ccccc3cc21 (configuration not stated),6.8,36.8,26.5,3.7,36.8,?
CC[C@]12c3[nH]c4cc(CCC(=O)N(C)C)ccc4c3CCN1C(=O)[C@@H](CC(=O)NC/C=C(\C)CCC=C(C)C)C[C@@H]2C(=O)N1CCN(C(=O)C2CC2)CC1,-33.6,19.4,7.3,7.0,-7.1,21.7
CCOC(=O)[C@H]1[C@H]2COc3ccc(OC)cc3[C@@H]2N2C(=O)CN(C)C(=O)[C@@]12C,3.9,-2.6,0.1,46.6*,-13.9,-11.3
CC(=O)NCCc1ccc(S(=O)(=O)N2CCCC2)cc1,nt,82.0*,nt,-0.3,1.4,nt
CO[C@@H]1CN(C)C(=O)c2cc(NC(=O)NC(C)C)ccc2OC[C@H](C)N(CC2CC2)C[C@@H]1C,-12.2,nt,7.5,nt,nt,8.4
COc1ccc(CN(C)C[C@@H]2Oc3c(NS(=O)(=O)c4ccc(Cl)cc4)cccc3C(=O)N([C@@H](C)CO)C[C@@H]2C)cc1,-20.9,nt,2.8,nt,nt,16.6
O=C1C=CC2C3C(=O)N(c4ccccc4)C(=O)C3C1N2Cc1ccccc1 (configuration not stated),nt,94.8*,59.8*,23.2,55.4*,8.1
C[C@@H]1CN([C@@H](C)CO)C(=O)c2cc(NC(=O)Nc3cccc4ccccc34)ccc2O[C@@H](C)CCCCO[C@@H]1CN(C)CC1CCCCC1,-10.0,nt,81.7*,nt,nt,9.1
CCOc1ccc(C(=O)NC(=S)Nc2cccc(S(=O)(=O)NC3=NCCC3)c2)cc1,-22.2,4.9,58.9*,2.2,-25.5,10.1
CCOc1ccccc1N(CC(=O)Nc1ccc(S(=O)(=O)N2CCOCC2)cc1)S(=O)(=O)c1ccc(Cl)cc1,3.3,14.3,-6.2,-8.7,-4.4,62.3*
COc1ccc(-c2nc(CN3CCN(c4cc(C)nc(C)c4)CC3)c(C)o2)c2ccccc12,13.4,-19.1,22.0,1.7,-24.1,22.1
O=C(C[C@@H]1C[C@H]2c3cc(NC(=O)Nc4ccc(C(F)(F)F)cc4)ccc3O[C@H]2[C@H](CO)O1)NCCc1ccccc1,27.5,nt,43.2,nt,nt,100.4*
COc1ccc(NC(=O)COc2ccccc2C(N)=O)cc1S(=O)(=O)N1CCCCC1,14.9,-2.2,6.4,-2.2,-10.0,3.0
